# Reference: PMC4336329 (PLoS ONE, 2015)
# Screen size: about 310,000 compounds; about 14,000 (4.5%) showed an effect of 50% or more. Effects have a minus sign here. What follows is part of a selection rich in strong results, with near analogues and random picks from the rest.
# Target: human ether-à-go-go-related gene (hERG) potassium channel (human, UniProt Q12809)
# Assay: primary screen, population patch clamp on CHO cells stably expressing hERG; higher = less effect of the substance
# 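Note: peak tail current of the secondary pulse compared with the same well before compound.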
# Sequence of human ether-à-go-go-related gene (hERG) potassium channel (Q12809 whole entry, looked up): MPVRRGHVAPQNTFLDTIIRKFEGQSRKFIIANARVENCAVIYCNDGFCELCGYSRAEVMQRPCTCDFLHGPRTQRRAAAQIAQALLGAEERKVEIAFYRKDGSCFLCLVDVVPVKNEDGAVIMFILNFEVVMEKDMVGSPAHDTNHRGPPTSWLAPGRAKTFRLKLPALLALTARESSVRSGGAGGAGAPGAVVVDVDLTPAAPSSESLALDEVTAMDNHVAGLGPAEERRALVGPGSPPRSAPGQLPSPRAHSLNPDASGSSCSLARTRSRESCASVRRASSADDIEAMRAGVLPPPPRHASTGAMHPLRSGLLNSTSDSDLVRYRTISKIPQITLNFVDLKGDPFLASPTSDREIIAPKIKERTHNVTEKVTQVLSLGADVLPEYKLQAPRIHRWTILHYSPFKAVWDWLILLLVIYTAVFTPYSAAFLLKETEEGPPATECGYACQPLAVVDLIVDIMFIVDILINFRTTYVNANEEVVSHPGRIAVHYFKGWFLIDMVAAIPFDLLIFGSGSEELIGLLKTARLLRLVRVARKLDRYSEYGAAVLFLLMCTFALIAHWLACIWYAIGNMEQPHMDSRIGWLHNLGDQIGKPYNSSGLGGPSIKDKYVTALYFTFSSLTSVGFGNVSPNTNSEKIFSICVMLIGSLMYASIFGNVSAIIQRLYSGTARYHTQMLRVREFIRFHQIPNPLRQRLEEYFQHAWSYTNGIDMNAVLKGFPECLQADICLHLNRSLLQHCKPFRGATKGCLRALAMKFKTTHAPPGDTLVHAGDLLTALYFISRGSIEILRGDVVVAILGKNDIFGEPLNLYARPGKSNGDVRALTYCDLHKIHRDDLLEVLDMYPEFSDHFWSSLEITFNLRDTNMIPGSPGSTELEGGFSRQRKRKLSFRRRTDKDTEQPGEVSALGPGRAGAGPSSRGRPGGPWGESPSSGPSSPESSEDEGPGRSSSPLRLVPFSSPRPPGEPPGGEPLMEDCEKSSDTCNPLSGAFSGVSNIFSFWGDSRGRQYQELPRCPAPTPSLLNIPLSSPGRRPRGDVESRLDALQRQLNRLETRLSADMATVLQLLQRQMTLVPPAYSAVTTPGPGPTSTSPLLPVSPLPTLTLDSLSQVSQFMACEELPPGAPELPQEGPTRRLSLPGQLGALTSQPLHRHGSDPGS
row,SMILES,"hERG current change (%, negative = inhibition) at 10uM"
1,Cc1cccc(N2CN=c3s/c(=C\c4ccccn4)c(=O)n3C2)c1,-1.21%
2,COc1ccc(N2CCN(S(=O)(=O)c3ccc4c(c3)CCCC4)CC2)c([N+](=O)[O-])c1,6.51%
3,O=C(O)c1ccc(NC(=O)C(c2ccccc2)c2ccccc2)cc1,14.3%
4,O=C(Nc1ccncc1)c1cc(S(=O)(=O)N2CCCCC2)ccc1Cl,-56.2%
5,O=C(NCC1CCCN(C(=O)c2cccc(C(F)(F)F)c2)C1)c1ccc(F)cc1 (centres unmarked),-8.13%
6,Cc1ccc(NC(=S)NC(=O)/C=C/c2ccco2)c(O)c1,2.91%
7,COc1ccc(/C=N/NC(=O)c2ccc3nc[nH]c3c2)c(OC)c1OC,12.9%
8,N#Cc1ccc(-c2ccc(OCC(O)CN3CCCCC3)cc2)cc1 (centres unmarked),-80.7%
9,COc1ccc(Nc2nc(N3CCN(S(C)(=O)=O)CC3)nc3ccccc23)c(OC)c1,-22.7%
10,O=C(Cc1ccccc1)NC(=S)Nc1ccc(OC(F)F)cc1,-2.31%
11,Cc1cccc(N(CC(=O)N2CCCC2)S(=O)(=O)c2ccccc2)c1,-34.7%
12,O=C1CC2(CCCC2)Oc2ccccc21,3.39%
13,CCOc1cc(/C=N/n2cnnc2)ccc1OS(=O)(=O)c1ccc(C)cc1,-50.5%
14,COc1cccc(NC(=O)CC(c2ccc(OC(C)C)cc2)c2ccccc2OC)c1 (centres unmarked),1.26%
15,COC(=O)c1ccccc1NC(=O)NCc1ccc2c(c1)OCO2,-11.4%
16,CCC(C)(C)n1nnnc1C(c1ccc2ncccc2c1)N1CCN(Cc2ccc3c(c2)OCO3)CC1 (centres unmarked),-69.7%
17,O=C(CCSc1ccc(Cl)cc1)N1CCCCCC1,-4.88%
18,Cc1cc(C(=O)OCC(=O)Nc2cccc(S(=O)(=O)N3CCOCC3)c2)c(C)o1,-19.6%
19,Cn1nc(C(F)(F)F)c(-c2ccc(F)cc2)c1NC(=O)c1ccco1,-32.8%
20,COc1cc(Cl)c(C)cc1NC(=O)CSc1nnc(-c2cccnc2)n1Cc1ccco1,-56.9%
21,OCc1nc2ccccc2n1Cc1ccc(Cl)cc1,8.87%
22,COCCCn1c(SCC(=O)NCc2ccccc2)nc2ccccc2c1=O,-48.6%
23,CCOC(=O)CCCNC(=O)CCNC(=O)c1ccc(OCC(C)C)cc1,3.61%
